In the supplement of paper PMC10338343:
± gives the standard deviation.

test system: MILI (PIWIL2) piRISC loaded with L1MC piRNA (26 nt); assay: pre-steady-state target cleavage rate (min^-1); guide: L1MC piRNA 5'p-UAACUAAAUACUAUGCAAGCUGUAGG; MIWI and MILI are mouse PIWI proteins and EfPiwi is from a freshwater sponge; tags in brackets are library labels; higher = faster piRNA-guided slicing of the target; conditions: auxiliary factor: 500 nM mouse GTSF1
Protocol: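 Cleave-'n-Seq: a library of target RNAs (target site embedded in constant flanks, ACAGCATTCCGCGTTAGTGATATCCG... 5' flank; DNA-blocked outside the site) at 0.1 nM was incubated with 1 nM active mouse MILI or MIWI piRISC (synthetic 5'-monophosphorylated piRNA guide) with or without 500 nM mouse GTSF1 at 33 °C for 1 min to 16 h. Uncleaved targets were sequenced and normalised to non-target controls, and the pooled three trials were fitted to a burst-and-steady-state model to give the pre-steady-state cleavage rate (min^-1; k3 is constrained to at most 1e-4). Sequence is the target site only; target names encode pairing extent (gX:gY) and contiguous / 1-mismatch / 2-mismatch / bulge geometry. Fits with R² ≤ 0 are excluded.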

Sequence	pre-steady-state target cleavage rate
UCCUGCUACAGCUUGCAUAGUAUCUUAGUUA	0.259 ± 0.027
UCCUGGUACAGCAUUGCAUAGUAUUUAGUUA	0.257 ± 0.039
UCCUGGAAGAGCUUGCAUAGUAUUUAGUAA	0.201 ± 0.014
UCCUGCUACAGCUUGCAUAGUAUUUAGGUUA	0.265 ± 0.042
UCCUGGAUGUGCUUGCAUAGUGAUUUAGUUA	0.00833 ± 0.0042
UCCUGGAUGUGCUUGCAUAGUAUUUAGCUUA	0.113 ± 0.028
UCCUGGAACACGUUGCAUAGUAUUUAGUAA	0.254 ± 0.036
UCCUCCUACAGCUUGCAUAGUAUUAUGUUA	0.15 ± 0.025
UCCUCCUACAGCUUGCAUAGUUAUUUCAAA	0.0507 ± 0.016
UCCUGGAUGUCGAUGCAUAGUAUUUAGGUUA	0.0911 ± 0.016
UCCUGGAAGAGCUUGCAUAGUAUAUAGUUA	0.173 ± 0.019
UCCUCCUAGAGCUUGCAUAGUAUAUAGUUA	0.249 ± 0.029
UCCUGCUACAGGUUGCAAAGUAUUUAGUUA	0.143 ± 0.013
UCCUGCUUCAGCUUGCAUUGUAUUUAGUUA	0.218 ± 0.013
UCCUCCUACAGCUUGCCUAGUAUUUAGUUA	0.253 ± 0.022
UCCUGGAUGUCGUUCCAUAGUAUUUAGUUA	0.00992 ± 0.0041
UCCUGGAUGAGCUUGAAUAGUAUUUAGUUA	0.216 ± 0.011
UCCUCCAACAGCUUGCAUAGUAUUUAGAUA	0.192 ± 0.034
UCCUGCUUCACCUUGCAUAGUAUUUAGUUA	0.228 ± 0.027
UCCUGCUACAGGAAGCAUAGUAUUUAGUUA	0.282 ± 0.014
UCCUGCUACAGCUUGCAUAGUAUAUUGUUA	0.187 ± 0.036
UCCUGGUACAGCUAGCAUAGUUUUUAGUUA	0.0495 ± 0.011

same assay, conditions: auxiliary factor: none (no GTSF1)

Sequence	pre-steady-state target cleavage rate
UCCUGCUACAGCUUGCAUAGUAUCUUAGUUA	0.00985 ± 0.0022
UCCUGGUACAGCAUUGCAUAGUAUUUAGUUA	0.0159 ± 0.0049
UCCUGGAAGAGCUUGCAUAGUAUUUAGUAA	0.00564 ± 0.0021
UCCUGCUACAGCUUGCAUAGUAUUUAGGUUA	0.00346 ± 0.0028
UCCUGGAUGUGCUUGCAUAGUGAUUUAGUUA	0.007 ± 0.0031
UCCUCCUACAGCUUGCAUAGUAUUAUGUUA	0.00329 ± 0.0023
UCCUGGAUGUCGAUGCAUAGUAUUUAGGUUA	0.00466 ± 0.0031
UCCUGGAAGAGCUUGCAUAGUAUAUAGUUA	0.00457 ± 0.0025
UCCUCCUAGAGCUUGCAUAGUAUAUAGUUA	0.00315 ± 0.0025
UCCUGCUACAGGUUGCAAAGUAUUUAGUUA	0.00965 ± 0.0025
UCCUGGAUGUCGUACGAUAGUAUUUAGUUA	< 0.0001
UCCUGCUUCAGCUUGCAUUGUAUUUAGUUA	0.0103 ± 0.0023
UCCUCCUACAGCUUGCCUAGUAUUUAGUUA	0.00736 ± 0.002
UCCUGGAUGAGCUUGAAUAGUAUUUAGUUA	0.00728 ± 0.0023
UCCUCCAACAGCUUGCAUAGUAUUUAGAUA	0.00442 ± 0.0025
UCCUGCUUCACCUUGCAUAGUAUUUAGUUA	0.00696 ± 0.0025
UCCUGGAUGUCGAACGUAUCUAUUUAUGUUA	< 0.0001
UCCUGCUACAGGAAGCAUAGUAUUUAGUUA	0.00969 ± 0.0027
UCCUGGUACAGCUAGCAUAGUUUUUAGUUA	0.00928 ± 0.0026
